# pAkt inh – HTS Assay for Inhibitors of Akt Phophorylation: Primary Screen | Neuro2A IGF-stimulated pAkt S473 HTRF, 20 min; active compounds read low | activity change, % for hits at 50 µM | 0.32% of 360,000 active | AID 651550, 2012; in the data active means activity change below about -80%
#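 Neuro2A cells (4,500/well, DMEM with 0.5% FBS) were treated with compound at a single 50 µM final concentration, stimulated with 6 nM IGF for 20 min at 37 °C, and lysed. Phospho-Akt Ser473 was read by HTRF as 665/615 ratio ×10^4.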
# RXFP1 antag – qHTS Assay for Antagonists of the Relaxin Receptor RXFP1; Relaxin receptor 1 (Homo sapiens), Q9HBX9; AID 1259400, 2018; activity change, negative = inhibition, % at 57.5 µM; HEK293-RXFP1, relaxin-stimulated cAMP HTRF, 30 min; active compounds read low; 0.59% of 350,000 active;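 active means activity change of -60% or lower, but not beyond a set lower limit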
# RXFP1 ag – qHTS Assay for Agonists of the Relaxin Receptor RXFP1 | Relaxin receptor 1 (Homo sapiens), Q9HBX9 | HEK293T-RXFP1 cAMP TR-FRET, 30 min; response scale: percent of porcine relaxin response, buffer zero | Potency, µM (titrated, usually from 57.5 µM), for the others: top-dose activation, usual class: activators | 0.3% of 370,000 active | AID 2676, 2010; active means well fitted activation curve with a large enough effect; further: potency means the concentration at half of the fitted maximal effect; nearly all actives have a fitted effect of over 60% in size
#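 HEK293T cells stably expressing RXFP1 were pretreated with the PDE4 inhibitor Ro 20174, exposed to compounds for 30 min at 37C, lysed, and cAMP was read by TR-FRET. Data normalized to buffer (basal) and 29 nM porcine relaxin (100%).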
# KCNH2 3.1 inh – qHTS for Inhibitors of KCHN2 3.1: Mutant qHTS; AID 720553, 2013; activity change, % (tested at about 1.8 µM); U2OS KCNH2 3.1, thallium flux FluxOr; active compounds read low; 0.95% of 340,000 active; Potassium voltage-gated channel subfamily H member 2, brain isoform KCNH2 3.1 (human);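 active means maximum activity change below -70%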;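 further: thallium influx rate constant from kinetic fluorescence after stimulation buffer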
#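 Thallium flux read-out: FluxOr dye with Red40 quencher in HBSS/HEPES, 45 min at RT. Rate constants from kinetic reads were normalized to positive and negative DMSO controls. Cells: U2OS virally expressing the 3.1 isoform.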
# hERG WT inh – qHTS for Inhibitors of KCHN2 3.1: Wildtype qHTS. Voltage-gated inwardly rectifying potassium channel KCNH2 (Homo sapiens), Q12809. 0.37% of 340,000 active. activity change, % at 1.84 µM. U2OS, BacMam KCNH2, thallium flux FluxOr; active compounds read low;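 active means maximum activity change below -70%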
#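 U2OS cells were transduced with wild-type KCNH2 virus (2.03 x 10^8 / mL) for 4 h at room temperature, then cultured overnight at 37 C. Thallium flux was read with FluxOr dye. Rate constants were normalized to DMSO controls.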
# Active calls of the source: *; i = inactive; u = inconclusive; x = no result given. An excerpt weighted towards active compounds, which were near 1.7% of everything screened. On the % scale 0 is the no-effect control and ±100 the full control effect.
SMILES,pAkt inh,RXFP1 antag,RXFP1 ag,KCNH2 3.1 inh,hERG WT inh
Cc1ccc(C(CC(=O)NCC2(c3ccccc3)CCCC2)c2ccccc2)c(O)c1 (stereo not drawn),x,-65*,2%,x,x
Cc1c(C(=O)N(C)c2ccccc2Cl)cnn1-c1ccccc1,i,-8,-2%,-2,-8
Nc1[nH]ncc1N=Nc1ccc(Cl)cc1,i,-15,-1%,-2,1
Cc1cccc(-c2cc3nc(C)c(C)c(NCCCn4ccnc4)n3n2)c1,i,-98*,8%,5,-4
Cc1c(C)c2c(C)nn(-c3ccccc3)c2[nH]c1=O,-108%*,9,1%,5,-7
OC(COc1ccccc1)CN1CCN(C(c2ccccc2)c2ccccc2)CC1 (stereo not drawn),i,-10,0%,-109*,-120*
CC(C)(C)NC(=O)c1cccc(NC(=O)Cc2cccs2)c1,i,7,-1%,-8,3
CCOC(=O)C1(CCOc2ccccc2)CCN(Cc2ccc(-n3cccn3)cc2)CC1,i,-18,0%,-108*,-130*
CCCCCCCNC(=O)C1(CC2CC(c3ccccc3)=NO2)CCN(C(=O)c2ccccc2)CC1 (stereo not drawn),i,x,-1%,-37,-19
COc1cc2c(C)nc3c(c(C)nn3-c3ccccc3)c2cc1OC,i,-8,6%,-81*,18
CCOC(=O)c1cc(C)n(CC2CCC(C(=O)Nc3ccc(C)c(F)c3)CC2)c1C (stereo not drawn),x,7,0%,x,x
CCOC(=O)c1sc(NC(=O)CN(CC)CC)c(C(=O)OCC)c1C,-81%*,-4,6%,8,-7
CC(NC(=O)CCN1N=C(c2ccccc2)CCC1=O)c1ccc2c(c1)OCCO2 (stereo not drawn),x,x,0%,x,x
CCCN1C(=O)c2ccc(C(=O)Nc3nccs3)cc2C1=O,-111%*,-5,1%,-2,-10
N#CC1=C(N)C2=C(N3CCCCC3)CCCC2C1(C#N)C#N (stereo not drawn),i,2,-1%,-4,4
COCC(C)NC(=O)C1CC(c2cccc(Br)c2)=NO1 (stereo not drawn),-111%*,-5,0%,6,-3
Cc1noc(C)c1C(=O)OCC(=O)NCCc1ccccc1,i,-5,-1%,15,-24
O=C(NC1CCS(=O)(=O)C1)/C(=C/c1ccco1)NC(=O)c1ccccc1 (stereo not drawn),i,-72*,-2%,-8,-6
NC(=O)c1ccccc1NC(=O)NC1CCCCC1,i,8,-1%,-71*,-3
O=C(c1cc2sccc2n1Cc1ccc(F)cc1)N1CCN(c2nc3ccccc3s2)CC1,i,-9,0%,-90*,-16
COC(=O)c1c(NC(=O)CCC(=O)O)sc2c1CCCCC2,i,20,1%,-13,-14
COc1ccccc1OCc1ccc(C(=O)Nc2cc(OC)c(OC)c(OC)c2)o1,i,-2,4%,14,-129*
O=[N+]([O-])c1ccc(/C=N/Nc2nc(-c3ccccc3)c3cc(Br)ccc3n2)o1,i,6,-2%,-101*,-17
O=C(CSc1ccc(Cl)cc1)NC(=O)NC1CCCC1,i,-4,0%,-12,-8
CC(=O)c1c(C)[nH]c(C(=O)N2CCN(C(=O)c3ccco3)CC2)c1C,i,1,-1%,-211*,-1
SMILES,pAkt inh,RXFP1 antag,RXFP1 ag,KCNH2 3.1 inh,hERG WT inh
Cc1cc(OCC(O)CN2CCc3ccccc3C2)ccc1Cl (stereo not drawn),i,-38,2%,-80*,10
COc1cccc2sc(N(CCCN(C)C)C(=O)c3ccc(S(=O)(=O)N4CCCc5ccccc54)cc3)nc12,i,-88*,-3%,-4,18
COc1ccc(S(=O)(=O)N2CCN(Cc3cccc([N+](=O)[O-])c3)CC2)cc1,i,-5,x,17,0
Cc1ccc(OCC(=O)NNc2c3ccccc3nc3ccccc23)cc1,i,-67*,1%,-12,0
COCc1ccc(C(=O)N(C)CC2CCCN(CCc3ccc(Cl)cc3)C2)o1 (stereo not drawn),i,-10,0%,-74*,-2
OCC1(CCc2ccccc2)CCN(Cc2ccccc2Cl)CC1,i,-23,-1%,-80*,30
Cc1ccc(OC(=O)N(C)C[C@@H]2OCc3cn(nn3)CCCC(=O)N([C@@H](C)CO)C[C@H]2C)cc1,i,12,x,-70*,18
O=C(OC1CC2CC1[C@H]1CCCCN1C2=O)N1CCCCC1 (stereo partly drawn),i,x,x,x,x
Cn1c(N2CCN(C(=O)Nc3ccc(F)cc3)CC2)nc2ccccc21,i,-7,-1%,-12,28
Cc1ccc(NC(=O)CCC(C(=O)O)N2C(=O)c3ccccc3C2=O)cc1 (stereo not drawn),i,-9,1%,-141*,-187*
Cc1ccc(NC(=O)CN(C)C(=O)CCOc2ccccc2C)cc1,i,-7,-1%,-1,-3
Cc1ccc(CNC(=O)c2ccc(NC(=O)N3CCSc4ncccc43)cc2)cc1,x,-10,0%,x,x
Cc1c(Cc2ccc3c(c2)OCO3)sc(NC(=O)c2ccccc2)c1C(N)=O,i,-1,19%,7,-3
CC(C)C(=O)N(c1cc2sc(=O)oc2c2ccccc12)S(=O)(=O)c1cccs1,i,-68*,-2%,3,-1
CC(=O)CSc1nc(N)c(C#N)c(-c2cccs2)c1C#N,i,-11,3%,6,13
CCCNC(=O)c1ccc(N2CCC3(CC2)CC(c2ccccc2)=NO3)c(NC(=O)c2ccco2)c1,i,x,-1%,-47,u
Cc1ccc(CCNC(=O)c2cc(-c3ccncc3)nc3ccccc23)cc1,i,-12,2%,-112*,-10
COc1ccc(CN(Cc2ccco2)C(=O)c2ccccc2F)cc1,x,-13,-2%,x,x
CCCS(=O)(=O)N1CCCC(C(=O)NC(C)c2ccc3c(c2)OCCO3)C1 (stereo not drawn),-114%*,-9,0%,1,0
COc1cccc(C(=O)C2CCCN(Cc3ccc(OC)c(Cn4cncn4)c3)C2)c1 (stereo not drawn),i,-6,0%,-3,13
CCCCN(C)CCCNC(=O)C1CCC(CNS(=O)(=O)c2c(C)cc(C)cc2C)CC1 (stereo not drawn),i,0,7%,-77*,-26
Cc1cc(C)c2cccc(NC(=S)NC(=O)c3ccccc3)c2n1,i,6,3%,-2,-14
COc1ccc(C(C(=O)NCC2CCCO2)N(C(=O)c2snc(C(N)=O)c2N)c2ccccc2)cc1OC (stereo not drawn),i,4,2%,7,-11
Cc1nccn1-c1ncnc2sc3c(c12)CCCC3,i,0,4%,7,-1
COC(=O)C1=C(C)N(c2cccc(C(C)=O)c2)C(=O)C1,i,-2,0%,-4,0
COc1ccc(NC(=S)N2CCC(C(=O)c3ccc(Cl)cc3)CC2)cc1,i,-2,x,16,-37

# Screening results as filed in PubChem BioAssay.
